Only some compounds are listed: those with a hit (about 19% of all), similar ones and a draw of the others.
ELG1 DNA repair: qHTS screen for small molecules that inhibit ELG1-dependent DNA repair in human embryonic kidney (HEK293T) cells expressing luciferase-tagged ELG1. HEK293T ELG1-luciferase reporter, luminescence, 16 h; DNA damage induced by 5-fluorouridine. Potency, µM (series often up to 46.1 µM), without a hit: at the highest dose activity change, negative = inhibition, most hits filed as inhibitors. 2.3% of 330,000 active. AID 504467, 2011; further: potency means the concentration at half of the fitted maximal effect; nearly all actives have a fitted effect of over 55% in size
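Luminescence from the luciferase reporter, measured 30 min after ONE-Glo reagent at room temperature, was the read-out. Beforehand, 2,000 cells per well were exposed for 16 hr at 37 °C to 5-fluorouridine together with compound or vehicle.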
HT1080 IDH1KD tx: qHTS for induction of synthetic lethality in tumor cells producing 2HG: qHTS for the HT-1080-IDH1KD cell line | AID 686971, 2013 | 2% of 360,000 active | Potency, µM (series often up to 46.1 µM), without a hit: at the highest dose activity, negative = toxicity, usual class: cytotoxic | HT-1080 IDH1 knockdown viability, ATP luminescence, 48 h;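 further: potency means the concentration at half of the fitted maximal effect; 0% = DMSO wells and -100% = cell-free medium wells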
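Cytotoxicity counter-line: IDH1KD HT-1080, 48 h, CellTiter-Glo. Curves classed by r2, magnitude and activity.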
HT1080-NT tox: qHTS for induction of synthetic lethality in tumor cells producing 2HG: qHTS for the HT-1080-NT fibrosarcoma cell line; HT-1080-NT fibrosarcoma viability, CellTiter-Glo ATP luminescence, 48 h; Potency, µM (highest dose often 46.1 µM), for inactives: top-dose activity, negative = less viability, hits mostly cytotoxic; 1.6% of 360,000 active; AID 686970, 2013;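 further: NT is the 2HG producing partner of a matched IDH1 knockdown line; potency means the concentration at half of the fitted maximal effect; 0% = DMSO-treated cells and -100% = media-only wells without cells; nearly all actives have a fitted effect of over 55% in size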
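A 48-hour cytotoxicity screen used HT-1080-NT cells plated 2 hours before compound delivery. ATP-based CellTiter-Glo luminescence measured viability, normalized to DMSO and no-cell controls.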
TDP1 cell noCPT: qHTS for Inhibitors of human tyrosyl-DNA phosphodiesterase 1 (TDP1): qHTS in cells in absence of CPT; DT40 Tdp1-/- hTDP1 cells, no CPT, ATP luminescence, 48 h; Potency, µM (titrated, usually from 46.2 µM), for the others: at the top dose activity change, negative = growth inhibition, most hits filed as inhibitors; 15% of 420,000 active; further: potency means the concentration at half of the fitted maximal effect; nearly all actives have a fitted effect of over 55% in size
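Chicken DT40 Tdp1-/- cells complemented with human TDP1, screened without camptothecin (DMSO vehicle only), 400 cells/well. Compounds pin-transferred, cells incubated at 37 °C for at least 48 hr. Growth read as ATP-dependent luminescence (CellTiter-Glo, 30 min at RT).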
TDP1 cell CPT: qHTS for Inhibitors of human tyrosyl-DNA phosphodiesterase 1 (TDP1): qHTS in cells in presence of CPT; chicken DT40 Tdp1-/-;hTDP1 cells + 20 nM CPT, ATP luminescence, 48 h; Potency, µM (series often up to 46.2 µM), inactives show top-dose activity change, negative = growth inhibition, actives largely listed as inhibitors; 12% of 420,000 active; further: potency means the concentration at half of the fitted maximal effect; nearly all actives have a fitted effect of over 55% in size
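Chicken DT40 Tdp1-/- cells stably complemented with human TDP1 were seeded at 400 cells/well in medium containing 20 nM camptothecin, exposed to pin-transferred compounds, and grown at 37 °C for at least 48 hr. Viability was read as ATP luminescence.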
IL1B secr inh: qHTS for Inhibitors of Inflammasome Signaling: IL-1-beta AlphaLISA Primary Screen; THP-1 LPS/ATP IL-1B secretion, AlphaLISA, 16 h; active compounds read low; AID 743279, 2014; activity change, % at 57.5 µM; 4.7% of 360,000 active; in the data active means activity change below about -50%; inconclusive means mostly about -30% to -49%
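Secreted IL-1B measured by AlphaLISA bead assay after 16 h compound exposure of THP-1 cells; compounds (final up to 57.5 uM) added 1 h before LPS (250 ng/mL) and ATP (1.25 mM) stimulation; lower signal means less secretion.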
Starred values were filed as active, the others as inactive. Unless noted, the call rests on the fitted dose curve; in most records, active means well fitted curve in the direction sought with a large enough effect; inconclusive means small, poorly fitted or top-dose-only effect, or another doubt; inactive means no such curve, though single readings can be large; an effect the other way counts as inactive or inconclusive. Unless noted, on the % scale 0 is the no-effect control and ±100 the full control effect.

Screening CC(=O)c1ccc(N2C(=O)Nc3ccccc3S2(=O)=O)cc1 returned TDP1 cell noCPT inconclusive and TDP1 cell CPT -28.9%.
`CCN(CCCN(C)C)c1ccc(/C=C/c2ccnc3ccccc23)cc1` gave TDP1 cell noCPT 15.8µM* and TDP1 cell CPT inconclusive.
For C=CCn1cc(C(=O)OCC)c(=O)c2cc(F)c(F)cc21 the results were ELG1 DNA repair -0.5%, HT1080 IDH1KD tx 1.9%, HT1080-NT tox 3.9%, TDP1 cell noCPT -1.2%, TDP1 cell CPT 2.9% and IL1B secr inh 8.3.
For Cc1ccc(C(=O)NNC(=O)c2ccc(S(=O)(=O)N(C)c3ccccc3)cc2)cc1 the results were ELG1 DNA repair -2.1%, HT1080 IDH1KD tx 0.7%, HT1080-NT tox 1.1%, TDP1 cell noCPT -3.5%, TDP1 cell CPT -1.4% and IL1B secr inh 14.3.
For Cc1cc(C)cc(-n2c3ccc(NC(=O)Cc4cccc5ccccc45)cc3c(=O)n2C)c1 the results were HT1080 IDH1KD tx 2.06µM*, HT1080-NT tox inconclusive, TDP1 cell noCPT 3.26µM*, TDP1 cell CPT 5.8µM* and IL1B secr inh 0.0.
`Cc1ccc[n+](C(C)C(=O)c2ccc(-c3ccccc3)cc2)c1` (stereo unspecified) gave ELG1 DNA repair -2.5%, HT1080 IDH1KD tx -14.7%, HT1080-NT tox inconclusive, TDP1 cell noCPT 5.17µM*, TDP1 cell CPT 4.11µM* and IL1B secr inh inconclusive.
Screening C/C(CC(=O)Nc1ccc(Cl)cc1Cl)=N\NC(N)=S returned ELG1 DNA repair 1.5%, HT1080 IDH1KD tx 7.94µM*, HT1080-NT tox 10µM*, TDP1 cell noCPT -28.7%, TDP1 cell CPT -18.4% and IL1B secr inh -11.6.
Screening CCOC(=O)c1cc(Cl)c2c(ccc3ccccc32)n1 returned HT1080 IDH1KD tx 8.5%, HT1080-NT tox 8.2%, TDP1 cell noCPT -15.7%, TDP1 cell CPT 0.4% and IL1B secr inh 5.0.
Cc1oc(-c2ccccc2F)nc1CS(=O)(=O)CC(=O)NCCCN1CC(C)CC(C)C1 (stereo unspecified) was read as ELG1 DNA repair 11.9%, HT1080 IDH1KD tx -7.2%, HT1080-NT tox -9.3%, TDP1 cell noCPT 11.5%, TDP1 cell CPT -7.8% and IL1B secr inh -25.6.
For O=C(O)c1cccc2c1C(=O)c1ccc(-c3ccc(Cl)c(C(F)(F)F)c3)cc1S2(=O)=O the results were ELG1 DNA repair inconclusive, HT1080 IDH1KD tx 11.5%, HT1080-NT tox 10.4%, TDP1 cell noCPT -5.5%, TDP1 cell CPT -0.6% and IL1B secr inh -77.7*.
Screening COc1ccc(CCNC(=O)Nc2ccc3c(c2)c(=O)n(C)n3Cc2ccc(F)cc2)cc1OC returned HT1080 IDH1KD tx 11.6%, HT1080-NT tox 25.0%, TDP1 cell noCPT inconclusive, TDP1 cell CPT inconclusive and IL1B secr inh 0.0.
For CC(NC(=O)Cn1cccc1C(=O)c1ccccc1)c1ccccc1 (stereo unspecified) the results were ELG1 DNA repair 2.8%, HT1080 IDH1KD tx -0.9%, HT1080-NT tox 3.3%, TDP1 cell noCPT inconclusive, TDP1 cell CPT 13µM* and IL1B secr inh -10.0.
COc1ccc(N(C)S(=O)(=O)c2cccc(C(=O)Nc3nc4ccccc4[nH]3)c2)cc1 was read as ELG1 DNA repair inconclusive, HT1080 IDH1KD tx inconclusive, HT1080-NT tox -21.7%, TDP1 cell noCPT inconclusive, TDP1 cell CPT 23.1µM* and IL1B secr inh inconclusive.
For N=C1C(c2nc3ccccc3s2)=C(O)CN1c1ccccc1 the results were ELG1 DNA repair -17.5%, HT1080 IDH1KD tx -24.2%, HT1080-NT tox -22.5%, TDP1 cell noCPT inconclusive, TDP1 cell CPT 5.5% and IL1B secr inh -2.1.
O=C(Nc1noc2ccccc12)c1ccc(F)cc1 was read as TDP1 cell noCPT -19.1% and TDP1 cell CPT -4.3%.
`Clc1cccc(-c2csc(-c3nc(-c4ccc(Br)s4)cs3)n2)c1` gave TDP1 cell noCPT -1.5% and TDP1 cell CPT -0.8%.
CC(C)CC(COCc1ccc(Cl)cc1)N1CCN(C(=O)c2cccc(C(F)(F)F)c2)CCC1=O (stereo unspecified) was read as ELG1 DNA repair -19.9%, HT1080 IDH1KD tx -5.7%, HT1080-NT tox 0.0%, TDP1 cell noCPT 20.6µM*, TDP1 cell CPT 16.4µM* and IL1B secr inh -23.7.
O=C(CN(Cc1ccco1)C(=O)c1cccc(Cl)c1)Nc1c(Cl)cc(Cl)cc1Cl was read as ELG1 DNA repair -18.3%, HT1080 IDH1KD tx -18.2%, HT1080-NT tox -3.7%, TDP1 cell noCPT inconclusive, TDP1 cell CPT 25.9µM* and IL1B secr inh 34.2.
Screening O=[N+]([O-])c1ccc(N2CCNCC2)cc1Sc1nc2ccccc2[nH]1 returned ELG1 DNA repair 17.5%, HT1080 IDH1KD tx inconclusive, HT1080-NT tox -25.9%, TDP1 cell noCPT 23.1µM*, TDP1 cell CPT inconclusive and IL1B secr inh -13.2.
For COc1cc(/C=N/N2CCN(C3c4ccccc4-c4ccccc43)CC2)cc(OC)c1OC the results were ELG1 DNA repair inconclusive, HT1080 IDH1KD tx 15.0%, HT1080-NT tox 9.7%, TDP1 cell noCPT 14.6µM*, TDP1 cell CPT 16.4µM* and IL1B secr inh 1.4.
`COc1ccc(C)cc1NC(=O)C1CCCN1C(=O)OCc1ccccc1` (stereo unspecified) gave ELG1 DNA repair -4.0%, HT1080 IDH1KD tx -1.1%, HT1080-NT tox 3.2%, TDP1 cell noCPT inconclusive, TDP1 cell CPT -27.2% and IL1B secr inh 1.8.
Screening COc1cc(Cn2c3ccc(NC(=O)CCc4ccc(O)cc4)cc3c(=O)n2C)ccc1F returned HT1080 IDH1KD tx inconclusive, HT1080-NT tox inconclusive, TDP1 cell noCPT 20.6µM*, TDP1 cell CPT inconclusive and IL1B secr inh 0.0.
COc1cc(NC(=O)c2c(OC)cccc2OC)ccc1NC(=O)c1cc2ccccc2o1 was read as ELG1 DNA repair inconclusive, HT1080 IDH1KD tx -22.1%, HT1080-NT tox -16.4%, TDP1 cell noCPT inconclusive, TDP1 cell CPT 10.3µM* and IL1B secr inh -27.9.
For Cc1cc(=O)[nH]c2nnc(SCc3cccc(F)c3)n12 the results were TDP1 cell noCPT -5.9% and TDP1 cell CPT 6.4%.
`CCN(CC)CCOC(=O)c1ccc(NC(=O)c2nn(C)c3c2COc2ccccc2-3)cc1` gave TDP1 cell noCPT 3.26µM* and TDP1 cell CPT 4.11µM*.
`COc1ccc(-n2c(O)c(/C=N/NS(=O)(=O)c3cc(C)ccc3C)c3ccccc3c2=O)cc1OC` gave ELG1 DNA repair -6.5%, HT1080 IDH1KD tx -1.0%, HT1080-NT tox -13.9%, TDP1 cell noCPT 16.4µM*, TDP1 cell CPT 20.6µM* and IL1B secr inh 5.4.
